# Laboratory results taken from PubChem BioAssay (NCATS).
# Results filed as inconclusive are left out. Activity calls are given as the source filed them. Calls come from the whole dose curve; as a rule, active = well fitted cell-killing curve with a large enough effect; inconclusive = small, poorly fitted or top-dose-only effect, or effect the other way; inactive = no such curve, though single readings can be large or run the other way.
# Experiment: Viability qHTS for spleen associated tyrosine kinase inhibitor (SYKi) drug resistant MV4-11 cells (AID 1963824); note: nearly all actives have a fitted effect of over 35% in size
# Conditions: SYKi-resistant MV4-11 viability, CellTiter-Glo, 72 h; series mostly up to 45 µM; viability, % of control: at the top concentration
# From the text: Department of Medicine, Hematology/Oncology
# University Hospital Frankfurt, Germany.
# Trials have shown promising clinical activity of the selective SYK inhibitor entospletinib in patients with high expressing HOXA9/MEIS1 acute leukemias. As the development of resistance mechanisms is a common problem in the use of targeted drugs, we performed a chemical library screen to identify drug sensitivities in SYK inhibitor resistant AML cells. […] Glucocorticoids are potent immunosuppressants which work in part by inhibiting the transcription of cytokine genes.
# Described herein is a viability screen to look for activity in the SYK inhibitor drug resistant cell line against four NCATS compound libraries (MIPE 5.0, NPC, NPACT, and Kinase) totaling 11372 compounds. Active hits were reacquired for confirmation and further secondary assay testing.
# SEQUENCE No. (e.g., 1, 2, 3, etc.); […] (e.g., Cells, Incubation, Reagent, etc.); VALUE; DESCRIPTION.
# 1; Media; 2uL; white, solid-bottom Corning assay plate.
# 2; Compounds; 23nL; Echo acoustic dispenser.
# 3; Cell; 5uL; 500 cells per well.
# 4: Incubation; 72hr; 37 C, 5% CO2, 95% humidity.
# 5; Reagent; 3uL; CellTiter-Glo reagent (Promega).
# 6; Incubation; 10min; room temperature.
# 7; Detection; Luminescence; ViewLux plate reader (PerkinElmer).
# NOTES (numbers refer to Sequence numbers above
# 1. Quantitative high-throughput screening (qHTS) of small molecule compounds was conducted on drug resistant SYKi MV4-11 cell line.
# 2. Twenty-three nanoliter of small molecule compounds were added to each assay plates using the Echo acoustic dispenser (Beckman Coulter).
# 3. Cells were seeded into the assay plates at a final density of 500 cells in 5uL of media per well using the Multidrop Combi dispenser.
# 4. Plates were covered with stainless steel gasketed lids and incubated for 72 hours at standard cell culture conditions.
# 5. Viability was assessed by adding 3uL of CellTiter-Glo detection reagent (Promega).
# 6. Plates were covered with gasket lids and incubated for 10 minutes at room temperature.
# 7. Luminescence was measured on a ViewLux plate reader (PerkinElmer).
# Potency is the fitted concentration of half-maximal effect.
Structure (SMILES),Potency,"viability, % of control"
COC(=O)[C@@]12OC[C@]34[C@H]([C@@H](O)[C@@H]1O)[C@@]1(C)CC(=O)C(O)=C(C)[C@@H]1C[C@H]3OC(=O)[C@H](OC(=O)/C=C(\C)C(C)C)[C@@H]24,13.2 nM (active),
COC(=O)C1(C)CCC(O)C2(C)c3cc(O)c(C(C)C)cc3C(O)C(OC(C)=O)C12 (stereo not given),,88.6% [at 17.3 µM] (inactive)
CCNc1nc(Cl)nc(NCC)n1,,102% (inactive)
CCc1c(C(=O)C(N)=O)c2c(OCC(=O)O)cccc2n1Cc1ccccc1,,85.5% (inactive)
CCC1(c2ccccc2)C(=O)N(COC)C(=O)N(COC)C1=O,,94% (inactive)
CC[N+]1(CCOC(=O)C(O)(c2ccccc2)c2ccccc2)CCCCC1,,79.1% (inactive)
CCC1(O)CCC2C3CCC4=CC(=O)CCC4C3CCC21CC (stereo not given),14600 nM (active),
[N-]=[N+]=CC(=O)OC[C@H](N)C(=O)O,,79.9% (inactive)
Cc1cccc(C)c1NC1=NCCCS1,,84.2% (inactive)
COC1CC(O[C@H]2CC[C@]3(C=O)C4CC[C@]5(C)[C@@H](C6=CC(=O)OC6)CC[C@]5(O)[C@@H]4CC[C@@H]3C2)OC(C)C1O[C@@H]1O[C@H](CO)[C@@H](O[C@@H]2O[C@H](CO)[C@@H](O)[C@H](O)[C@H]2O)[C@H](O)[C@H]1O (stereo not given in full),123 nM (active),
C[C@@H]1C(=O)O[C@H]2[C@H](O)[C@@]34[C@@H]5OC(=O)[C@@]3(O[C@@H]3OC(=O)[C@@H](O)[C@@]34[C@H](C(C)(C)C)[C@H]5O)[C@@]12O,,92.2% [at 17.3 µM] (inactive)
Nc1ccc(Sc2ccc(N)cc2)cc1,43300 nM (active),
COCC1OC(=O)c2coc3c2C1(C)C1=C(C3=O)C2CCC(=O)C2(C)CC1OC(C)=O (stereo not given),2060 nM (active),
CC(=O)OC[C@]12C[C@H](OC(=O)CC(C)C)C(C)=C[C@H]1O[C@@H]1[C@H](O)[C@@H](O)[C@@]2(C)[C@]12CO2,8.9 nM (active),
O=C1CN=C(c2ccccc2Cl)c2cc(Br)ccc2N1,,80.5% (inactive)
Cc1cc(O)ccc1Cl,,92.8% (inactive)
C=C1[C@@H](C)C2[C@H](Cc3ccccc3)NC(=O)[C@@]23C(/C=C/C[C@H](C)C[C@@](C)(O)/C=C/[C@@H]3OC(C)=O)[C@@H]1O (stereo not given in full),920 nM (active),
O=C(Oc1ccc([N+](=O)[O-])cc1)N1CCN(Cc2cccc(Oc3ccccc3)c2)CC1,13200 nM (active),
C[C@H]1O[C@@H](n2cnc3c(N)ncnc32)C[C@@H]1O,,25.2% (inactive)
O=P1(NCCCl)OCCCN1CCCl (stereo not given),inactive,

Structure (SMILES),Potency,"viability, % of control"
C/C=C(\C)C(O)C(C)/C=C(C)/C=C/C/C(C)=C/Cc1nc(OC)c(OC)c(O[C@@H]2O[C@@H](C)[C@H](O)[C@@H](O)[C@H]2O)c1C (stereo not given in full),252 nM (active),
CC(=O)NC1CCSC1=O (stereo not given),,77.2% (inactive)
Oc1ccc(Cl)cc1,,87.5% (inactive)
COC1CC(=C(c2cccs2)c2cccs2)C[N+](C)(C)C1 (stereo not given),16800 nM (active),
CN1CCN(C(=O)O[C@H]2c3nccnc3C(=O)N2c2ccc(Cl)cn2)CC1,,70.7% (inactive)
C[C@@H](C1CC[C@@]2(O)C3=CC(=O)[C@@H]4C[C@@H](O)[C@@H](O)C[C@]4(C)[C@H]3CC[C@]12C)[C@H](O)CCC(C)(C)O (stereo not given in full),,80.4% (inactive)
CCC1NC(=O)C2C(Cl)C(Cl)CN2C(=O)C(C(C)O)NC(=O)CC(c2ccccc2)NC(=O)C(CO)NC1=O (stereo not given),,96.4% [at 17.3 µM] (inactive)
c1cc2c(c(N3CCNCC3)c1)OCCO2,,75.5% (inactive)
C=C(C)[C@@]12O[C@@H]1[C@@]1(C)C(=CC2=O)CC[C@@H](OC(C)=O)[C@@H]1C,2310 nM (active),
C[C@@]12OC(=O)[C@]1([C@@H](O)[C@@H]1C=CCCC1)NC(=O)[C@@H]2CCCl,23.5 nM (active),
Nc1ccn(C[C@@H](CO)OCP(=O)(O)O)c(=O)n1,,69.1% [at 9.25 µM] (inactive)
C[C@]12CC[C@H](O)C[C@H]1CC[C@@H]1[C@@H]2[C@H](O)C(=O)[C@]2(C)[C@@H](c3ccc(=O)oc3)CC[C@]12O,9.2 nM (active),
C[N+]1(C)[C@@H]2CC[C@H]1CC(OC(=O)C(CO)c1ccccc1)C2 (stereo not given in full),,75.7% (inactive)
COc1cccc(NCC(F)Cn2c3ccc(Br)cc3c3cc(Br)ccc32)c1 (stereo not given),2060 nM (active),
C[C@]12CC[C@H](O)CC1=CC[C@@H]1C2CC[C@]2(C)[C@@H](C3=CC(=O)OC3)CC[C@]12O (stereo not given in full),4040 nM (active),
c1ccc(C2CC2)c(OCC2=NCCN2)c1,,91.9% (inactive)
CSCC[C@@H](NC(=O)[C@@H](Cc1ccccc1)NC(=O)CNC(=O)CNC(=O)[C@@H](N)Cc1ccc(O)cc1)C(=O)O,,97.3% (inactive)
Cc1c(Cl)cccc1S(=O)(=O)Nc1nc(CC(=O)N2CCN(C)CC2)cs1,,81.1% (inactive)
C[C@@H]1O[C@@H](O[C@@H]2C=C3CC[C@@H]4[C@H](CC[C@]5(C)[C@@H](c6ccc(=O)oc6)CC[C@]45O)[C@@]3(C)CC2)[C@H](O)[C@H](O)[C@H]1O,7.5 nM (active),
CO[C@H]1C[C@H](O[C@H]2CC[C@]3(CO)[C@H]4CC[C@]5(C)[C@@H](C6=CC(=O)OC6)CC[C@]5(O)[C@@H]4CC[C@]3(O)C2)O[C@H](C)[C@H]1O,63.2 nM (active),
